# Screening data: PubChem BioAssay, several laboratories
# NR2F2 inh – inhibitors of human COUP-TFII (NR2F2); P24468; HEK293T NGFI-A luciferase reporter, luminescence; inhibition, % at 8.6 µM; actives 0.7% (n = 370,000);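 active = inhibition above a per-plate cutoff, mean inhibition of test wells between control levels plus 3 SD, cut at about 38% in these data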;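 also: cells cotransfected with COUP-TFII expression vector driving the NGFI-A reporter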
# Target sequence (P24468 whole entry, looked up): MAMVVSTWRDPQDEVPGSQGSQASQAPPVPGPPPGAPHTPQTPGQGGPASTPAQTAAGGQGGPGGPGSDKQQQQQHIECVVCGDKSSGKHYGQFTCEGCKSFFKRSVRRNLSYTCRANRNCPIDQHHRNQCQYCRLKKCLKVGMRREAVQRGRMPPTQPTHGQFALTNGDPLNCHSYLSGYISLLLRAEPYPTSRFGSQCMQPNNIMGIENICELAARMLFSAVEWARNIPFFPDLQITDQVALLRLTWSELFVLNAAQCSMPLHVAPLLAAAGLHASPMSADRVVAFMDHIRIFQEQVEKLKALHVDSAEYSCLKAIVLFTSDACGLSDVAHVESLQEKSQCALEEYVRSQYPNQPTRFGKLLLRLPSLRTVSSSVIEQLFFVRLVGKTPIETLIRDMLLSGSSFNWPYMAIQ
# Gli-Sufu block – blocks Gli-Sufu signaling in a luciferase reporter | inhibition, % at 5 µM | actives 0.74% (n = 340,000) | AID 588413 | Sufu-KO-LIGHT fibroblasts, Gli luciferase reporter luminescence;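 active = inhibition above about 55%, limit read from the data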
# GAA850 FXN act – increases GAA850 frataxin promoter reporter activity; AID 540364; HEK293 lucGAA850 FXN promoter luciferase reporter, 24 h; percent of 10 µM SAHA response; activation, % at 6 µM; actives 0.56% (n = 360,000);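 active = activation above the average of all compounds screened plus 3 SD, cutoff fixed separately per campaign, cut at about 7.5% in these data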
# GalR3 antag – antagonists of human GalR3 | O60755 | HEK293 GalR3-CNG cAMP membrane potential fluorescence; galR3 body fused to GalR1 C-terminus | inhibition, % at 3 µM | actives 0.44% (n = 360,000) | AID 651719;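 active = inhibition above the screen-wide average plus 3 SD, cut at about 13% in these data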;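 also: forskolin and galanin both at EC90 stimulate the cells; cAMP rise reported by CNG channel membrane potential dye signal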
# Target sequence (O60755 1-299 limits assumed): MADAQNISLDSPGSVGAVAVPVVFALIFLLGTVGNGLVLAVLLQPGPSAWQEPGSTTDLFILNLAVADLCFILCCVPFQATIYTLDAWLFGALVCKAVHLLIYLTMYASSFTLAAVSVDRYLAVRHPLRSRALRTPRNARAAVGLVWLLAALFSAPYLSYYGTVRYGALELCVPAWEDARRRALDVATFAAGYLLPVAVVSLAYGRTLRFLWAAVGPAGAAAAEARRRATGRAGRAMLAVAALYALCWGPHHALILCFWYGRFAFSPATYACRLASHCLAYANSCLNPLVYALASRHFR
# Cardio protect – protects H9c2 cardiomyocytes from peroxide injury. H2O2 injury protection, ATPLite, 2 h. protection from H2O2 cell death, % at 20 µM. actives 0.63% (n = 360,000). AID 588492;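 active = compounds giving at least 50% protection of heart cells from peroxide-induced death in the single-dose screen, raw or plate-pattern-corrected value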
# SMARCA2 activ – activators of SMARCA2 function | MG213 cells, MMTV-luciferase reporter, dexamethasone, overnight | activation, % at 9.1 µM | actives 1% (n = 370,000) | AID 652017; in the data active = activation above about 7.8%
# GAA30 FXN cntr – GAA30 FXN promoter activation counter-screen. shares compounds with GAA850 FXN act. HEK293 lucGAA30 FXN promoter luciferase, 24 h; DMSO = 0%, 5 µM ipriflavone = 100%. activation, % at 6 µM. actives 66% (n = 1,900);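 active = mean activation above the mean of solvent-only control wells plus 3 SD, cut at about 22% in these data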;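 also: counterscreen of GAA850 promoter hits where activity marks nonselective or luminescence artifacts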
# FXN GAA850 conf – GAA850 FXN promoter activation confirmation; shares compounds with GAA850 FXN act; HEK293 lucGAA850 FXN promoter luciferase reporter, 24 h; 100% = activation by SAHA; activation, % at 6 µM; actives 86% (n = 1,900); AID 588351;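 active = mean activation above a set limit taken from the primary screen, cut at about 8% in these data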
# Gli antag conf – Gli-SUFU antagonism confirmation, single concentration | Sufu-KO-LIGHT cells, Gli luciferase reporter, luminescence | inhibition, % at 5 µM | AID 602428 | actives 40% (n = 2,500) | shares compounds with Gli-Sufu block;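 active = mean inhibition at 5 µM reaching about 45%, limit read from the data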
# SufuKO cytotox – counter-screen for Gli-SUFU antagonists: cytotoxicity; actives 32% (n = 2,500); AID 651994; cytotoxicity, % at 5 µM; shares compounds with Gli-Sufu block; Sufu-KO-LIGHT cells cytotoxicity, ATP luminescence;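 active = mean cytotoxicity at 5 µM above about 25%, limit read from the data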;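 also: cells exposed to compound overnight for roughly 16 to 18 hours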
# Wnt3a counter – inhibits Wnt3a reporter, counter-screen for Gli-SUFU antagonists | shares compounds with Gli-Sufu block | actives 20% (n = 2,500) | Wnt-LIGHT cells, Wnt3a-driven luciferase reporter, luminescence | inhibition, % at 6.25 µM;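 active = mean inhibition above about 25%, limit read from the data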
# SMARCA2 act conf – SMARCA2 activation, confirmation screen; activation, % at 9.1 µM; shares compounds with SMARCA2 activ; actives 30% (n = 3,500); MG213 cells, MMTV-luciferase with dexamethasone, luminescence, overnight; MG213 cells expressing E1A, Rb sequestered; DMSO wells 0%, reference activator 100%;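 active = activation above its plate's cutoff, the mean activation of tested wells plus 3 SD, cut at about 7.9% in these data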
# VP16 Luc act – counter-screen for SMARCA2 activators: GAL4-VP16 luciferase reporter activation; shares compounds with SMARCA2 activ; HEK293 GAL4-VP16 pG5luc reporter, luciferase luminescence; scaled: DMSO wells 0%, SAHA wells 100%; activation, % at 9.1 µM; actives 41% (n = 3,500); AID 686939;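 active = activation above the solvent-only control well mean plus 3 SD, averaged across control plates, cut at about 5.2% in these data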
# VP16 Luc counter – counter-screen for COUP-TFII antagonists: inhibitors of VP16 | shares compounds with NR2F2 inh | HEK293 Gal4-VP16 luciferase reporter, luminescence | inhibition, % at 8.5 µM | actives 25% (n = 2,500); in the data active = inhibition above about 13%
# COUP-TFII conf – confirmation of human COUP-TFII (NR2F2) inhibitors. actives 45% (n = 2,500). shares compounds with NR2F2 inh. inhibition, % at 8.5 µM. HEK293 NGFI-A luciferase reporter, luminescence;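 active = mean inhibition over three repeats above a set limit taken from the earlier primary screen, cut at about 38% in these data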
# Numbers stand for hits; . = inactive; / = not tested or not shown. An excerpt weighted towards active compounds, which were near 3.4% of everything screened.
SMILES,NR2F2 inh,Gli-Sufu block,GAA850 FXN act,GalR3 antag,Cardio protect,SMARCA2 activ,Gli antag conf,SufuKO cytotox,Wnt3a counter,others
COc1ccccc1/C=C\C(=O)NCC(=O)N/N=C(\C)Cc1ccccc1,.,.,.,.,.,.,/,/,/,
O=C1Nc2ccc(Cl)cc2C(=O)C1(F)c1ccccc1 (centres undefined),.,.,.,.,.,.,/,/,/,
CCCCc1c(-c2ccccc2OC)ncn1CCc1ccccc1Cl,.,/,/,.,/,.,/,/,/,
COCC(=O)N1CCC(Oc2ccc(C(=O)NCCCn3cccn3)cc2)CC1,.,.,.,.,.,.,.,.,.,
Cc1cccc(C)c1NC(=O)CNC(=O)Cc1c[nH]c2ccccc12,.,.,.,.,.,.,/,/,/,
Cc1nn(C)c(C)c1CN(Cc1nc(CCC(C)C)no1)C(C)C,66.4,79.0,.,91.6,.,.,72.8,26.1,50.7,VP16 Luc counter=.;COUP-TFII conf=62.2
O=C(N/N=C/c1ccccn1)c1ccc(Cl)cc1,.,.,11.8,.,.,13.3,/,/,/,GAA30 FXN cntr=.;FXN GAA850 conf=.;SMARCA2 act conf=.;VP16 Luc act=20.8
O=C(COC(=O)c1cccnc1Nc1ccccc1F)NCCN1C(=O)CSC1=O,.,.,.,.,.,.,.,.,.,
CNC[C@H](O)c1ccc(O)c(O)c1,.,.,.,.,.,.,/,/,/,
CCNC(=S)Nc1ccccc1-c1ccccc1,.,.,.,.,.,.,/,/,/,
Cc1c(N/C(=N/S(=O)(=O)c2ccccc2)c2ccc(Cl)cc2)c(=O)n(-c2ccccc2)n1C,.,.,.,.,.,.,/,/,/,
O=C(c1cc2ccccc2oc1=O)N1CCOCC1,.,.,7.7,.,.,8.0,/,/,/,GAA30 FXN cntr=102;FXN GAA850 conf=34;SMARCA2 act conf=15;VP16 Luc act=.
COCCN(C(=O)COC(=O)Cc1coc2cc3c(cc12)CCC3)c1c(N)n(Cc2ccccc2)c(=O)[nH]c1=O,.,.,.,.,.,.,/,/,/,
Cc1cccc2cc(-c3ccccc3)c(-c3ccccc3)c[n+]12,63.8,62.0,.,.,.,.,51.6,29.5,.,VP16 Luc counter=.;COUP-TFII conf=44.0
O=C(C1CC1)C1(C(=O)N2CCOCC2)CC(c2ccccn2)=NO1 (centres undefined),.,/,/,/,/,.,/,/,/,
CCOC(=O)c1sc(N/N=C/c2ccccc2)nc1C,.,.,7.6,.,.,8.7,/,/,/,GAA30 FXN cntr=134.2;FXN GAA850 conf=39.9;SMARCA2 act conf=21.0;VP16 Luc act=13.3
Cc1cc(C)nc(SCC(=O)Nc2ccc(N3CCOCC3)c(Cl)c2)n1,41.9,.,.,.,.,.,45.1,.,.,VP16 Luc counter=17.8;COUP-TFII conf=40.1
CC(=NNC(=S)Nc1ccccc1Cl)c1ccccn1,50.6,92.5,13.6,.,.,.,/,/,/,GAA30 FXN cntr=.;FXN GAA850 conf=24.7;VP16 Luc counter=.;COUP-TFII conf=.
COc1ccc(S(=O)(=O)Cc2ccc(C(=O)N3CCN(c4ccc(Cl)cc4)CC3)o2)cc1,.,.,.,.,.,.,.,.,.,
COc1ccc(CCNC(=O)C2CCN(S(=O)(=O)c3cccc4cccnc34)CC2)cc1OC,/,.,.,/,.,/,.,.,.,
CC1CCCN(c2ncnc3c2cnn3-c2ccc(Cl)cc2)C1 (centres undefined),100.3,81.4,.,.,.,.,91.8,66.7,105.7,VP16 Luc counter=89.7;COUP-TFII conf=105.1
CCOc1ccc(-c2[nH]ncc2-c2ccccc2)c(O)c1,.,55,.,.,.,.,.,.,.,
CCCCn1c(=O)[nH]c(=O)c2c1nc(CN(C)Cc1cccc(OC)c1OC)n2CCC,.,63,.,.,.,.,.,.,.,
O=C(N/N=C/C(Br)=C\c1ccccc1)c1n[nH]c2c1CCC2,.,.,17,.,.,8.4,/,/,/,GAA30 FXN cntr=29;FXN GAA850 conf=68;SMARCA2 act conf=11;VP16 Luc act=21
O=C1OC(/C(=C\Nc2cc(Cl)ccc2O)[N+](=O)[O-])c2ccccc21 (centres undefined),.,.,12.1,.,.,33.2,/,/,/,GAA30 FXN cntr=51.4;FXN GAA850 conf=.;SMARCA2 act conf=.;VP16 Luc act=.
SMILES,NR2F2 inh,Gli-Sufu block,GAA850 FXN act,GalR3 antag,Cardio protect,SMARCA2 activ,Gli antag conf,SufuKO cytotox,Wnt3a counter,others
CC(C)C(=O)N1CCN(c2ccccc2NC(=O)COc2ccccc2)CC1,.,.,.,.,.,.,.,.,.,
CCOC(=O)C(Cc1ccc(O)cc1)NC(=O)CNC(=O)C1CCCN1C(=O)OC(C)(C)C (centres undefined),.,.,.,.,.,.,/,/,/,
COc1cc2c(c(OC)c1)[C@H](/C=C/c1ccccc1)[C@@H]([C@H](O)CO)OC2,.,/,/,/,/,.,/,/,/,
O=C(/C=C/c1ccc(OCc2ccccc2)c(OCc2ccccc2)c1)c1cccnc1,.,.,.,.,.,.,.,.,.,
CN1CCC[C@H]1CCNc1ccc2c(=O)c3ccccc3n(C)c2c1,.,.,13,.,.,27,/,/,/,GAA30 FXN cntr=46;FXN GAA850 conf=69;SMARCA2 act conf=53;VP16 Luc act=8.6
CCCCNC(=O)C1(C)CCN1C(=O)c1ccc2c(c1)C(C)(C)CCC2(C)C (centres undefined),.,/,.,.,.,.,/,/,/,
O=C(/C=C/c1ccc([N+](=O)[O-])cc1)c1ccccc(=O)c1O,42.8,.,9.5,.,.,.,/,/,/,GAA30 FXN cntr=.;FXN GAA850 conf=.;VP16 Luc counter=.;COUP-TFII conf=59.3
COC(=O)c1cc2c(c3c4cc(OC)ccc4n(S(=O)(=O)c4ccc(F)cc4)c13)C(=O)N(CC(C)C)C2,.,/,/,.,/,.,/,/,/,
COc1ccc(S(=O)(=O)N(CCc2ccccc2)CC(=O)N/N=C/c2ccc3c(c2)OCO3)cc1,.,.,.,.,.,.,/,/,/,
COc1ccc(S(=O)(=O)NCc2cccnc2)cc1Br,48,59,.,.,.,.,.,.,.,VP16 Luc counter=.;COUP-TFII conf=39
